Reference: PubChem BioAssay AID489025 (Southern Research Specialized Biocontainment Screening …, 2010)
The whole screen tested about 2,300 compounds, of which about 790 (34%) were called active. The rule behind the calls is not given here. This is one part of the list. A call without a number means that no potency is given here. Potency and affinity values are given separately.

Assay: THP-1 cell cytotoxicity, dose response, cytotoxicity control for non-replicating M. tuberculosis project (AID 489025)
Conditions: THP-1 cell viability; series mostly up to 40 µM

Row | Structure (SMILES) | outcome
1 | COc1ccc(-c2nc3ccc(C)cc3c(=O)o2)cc1OC | inactive
2 | CC1(C)CC(=O)C(C2NCCc3ccccc32)=C(O)C1 (centres undefined) | inactive
3 | C/C(CC(=O)Nc1ccc(C)c(Cl)c1)=N\NC(=O)c1ccco1 | inactive
4 | CCOC(=O)c1cc(COc2cc(Cl)cc(Cl)c2)on1 | inactive
5 | CCOc1ccc(NC(=O)CCC(=O)N/N=C/c2ccc([N+](=O)[O-])s2)cc1 | inactive
6 | Cc1nc2ccc(NC(=O)c3ccc([N+](=O)[O-])cc3[N+](=O)[O-])cc2s1 | inactive
7 | COc1cccc2cc(C(=O)NCc3ccc(F)cc3)c(=N)oc12 | inactive
8 | CC1Cc2cc(/C=C3/SC(=S)NC3=O)ccc2O1 (centres undefined) | inactive
9 | CC(C)(O)C#Cc1ccc(C(=O)Nc2ccc3c(c2)OCO3)s1 | inactive
10 | CC(C)n1c(=S)[nH]c2ccccc2c1=O | inactive
11 | O=C(Nc1ccccc1)c1ccc(Br)o1 | inactive
12 | CCC(C)(C)NC(=O)c1ccc(Br)o1 | inactive
13 | O=C(O)c1ccccc1C(=O)NNc1ccc(Cl)cc1 | inactive
14 | CCOC(=O)COc1ccc(C(=O)NC2CCCCC2)cc1 | inactive
15 | COc1ccc(C(=O)NN/C(C)=C/C(=O)c2ccccc2)cc1 | inactive
16 | O=C(NNc1ccc([N+](=O)[O-])cc1)c1ccccc1Cl | inactive
17 | O=C(O)c1ccccc1C(=O)NNc1ccc(F)cc1 | inactive

Row | Structure (SMILES) | outcome
18 | O=C(COC(=O)C1CCCCC1)Nc1ccccc1OC(F)F | inactive
19 | NC(=O)/C(=N\OC(=O)c1ccco1)c1nc(-c2ccc(Br)cc2)cs1 | inactive
20 | O=C(OCc1cccc(F)c1)c1ccc2c(=O)n3c(nc2c1)CCC3 | inactive
21 | Cc1ccc(/C=C2/C(=O)NC(=O)N(CCc3ccc(F)cc3)C2=O)s1 | inactive
22 | Cc1ccc(NC(=O)CN(C)C2CCCCC2)cc1Br | inactive
23 | O=C(OCCCCN1C(=O)c2ccccc2C1=O)c1ccc(Br)o1 | inactive
24 | Nn1c(SCCOc2ccc(Cl)cc2)nnc1-c1cccnc1 | inactive
25 | Cc1ccc(CC(=O)Nc2ccc(Cl)cn2)cc1 | inactive
26 | O=C(Nc1nc2ccccc2n1CCN1CCCC1)c1ccc(Cl)cc1 | inactive
27 | Cn1[nH]c(-c2ccccc2)c(/C=N/O)c1=O | inactive
28 | Clc1ccc(Cc2nnc(-c3cccs3)o2)cc1 | inactive
29 | c1cncc(-c2noc(CC3CCCCC3)n2)c1 | inactive
30 | CCOC(=O)C(=NCCOC)NNc1cc(Cl)ccc1Cl | inactive
31 | CCOc1cccc2cc(C(=O)NCc3ccccc3)c(=N)oc12 | inactive
32 | CCc1c(C)c2ccc(OCC(=O)OC)cc2oc1=O | inactive
33 | Cc1cccc2nc(-c3cccnc3)c(NCCC(C)C)n12 | inactive
34 | CSc1nn(-c2ccc(C(=O)OCC(=O)NC(=O)NC(C)C)cc2)c(=S)s1 | inactive
